Inconclusive results are not listed. Where a call stands in place of a potency, no number is given. Calls of active or inactive are those of the source. Calls follow the shape of the dose curve; as a rule, active = well fitted activation curve with a large enough effect; inconclusive = small, poorly fitted or top-dose-only effect; inactive = no such curve, though single readings can be large or run the other way.
Assay: qHTS Assay for Identifying a Potential Treatment of Ataxia-Telangiectasia: Hit Validation;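 also: phospho-KAP1 level by AlphaLISA as a proxy for ATM-like kinase activity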
In short: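 KAP-1 phosphorylation was read by AlphaLISA as a measure of ATM-like activity in ATM-null F2112 fibroblasts. Compounds spanned up to 76.7 uM final, with 60 min exposure at 37C and a 6 hr detection incubation at 25C.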
Potency is read from the fitted curve at half-maximal effect.

Row | SMILES | Potency
1 | COc1ccccc1S(=O)(=O)Nc1ccc(-c2nnc3n2CCCCC3)cc1 | inactive
2 | Cc1nn(CC(=O)N(C)Cc2ccc(F)cc2)c(C)c1[N+](=O)[O-] | inactive
3 | CC(NC(=O)COC(=O)/C=C/c1ccc(Cl)cc1)c1ccccc1 (stereo not drawn) | inactive
4 | CCN(CC)S(=O)(=O)c1ccc(Cl)c(NC(=O)CCCCl)c1 | inactive
5 | O=C(O)c1ccc(/C=C/c2nc3ccccc3c(=O)[nH]2)cc1 | inactive
6 | CC(=O)Nc1ccc(NC2=CC(=O)c3ccccc3C2=O)cc1 | inactive
7 | COc1ccc(OC)c(C2CC(c3ccccc3)=NN2C(=S)Nc2ccccc2)c1 (stereo not drawn) | inactive
8 | COc1ccc2nc(NCCCNC(=O)c3cc(OC)c(OC)c(OC)c3)c(C#N)cc2c1 | inactive
9 | CNC(=O)c1ccc(-c2cc3onc(-c4ccccc4)c3c(=O)n2C)cc1 | inactive
10 | COc1ccccc1N1CCN(C(=O)c2cc(=O)c3c(C)cc(C)cc3o2)CC1 | inactive
11 | CCc1oc(C(=O)OC)cc1CSC(=N)N | inactive
12 | Cn1c(=O)oc2cc(S(=O)(=O)N3CCc4ccccc43)ccc21 | inactive
13 | C/C=C\C=C/C(=O)Nc1cccc(C2=NOC3(C2)C[C@@H](C(N)=O)N(C(=O)COc2ccc(Cl)cc2)C3)c1 (stereo partly drawn) | inactive
14 | CC(C)OP(=O)(OC(C)C)C(O)c1ccc(N(C)C)cc1 (stereo not drawn) | inactive
15 | O=C(c1ccc(F)cc1)N1CCC(c2ccccc2)C1 (stereo not drawn) | inactive
16 | C[C@H](NC(=O)OC(C)(C)C)C(=O)NCC1CCC(C(=O)N[C@@H](Cc2ccccc2)C(=O)O)CC1 (stereo partly drawn) | inactive
17 | CC(=O)NNC(=O)CN1C(=O)/C(=C/c2ccccc2)SC1=S | inactive
18 | CC1CC(C)CN(S(=O)(=O)c2ccc(C(=O)NCCCn3ccnc3)cc2)C1 (stereo not drawn) | inactive
19 | CC(C)c1ccc(C(C(=O)NC2CCCCC2)N(C(=O)c2ccccn2)c2cccnc2)cc1 (stereo not drawn) | inactive
20 | COc1cccc(/C=N/NC(=O)c2cc3cc([N+](=O)[O-])ccc3s2)c1O | 51.9 µM (active)
21 | O=C1C(Cl)=C(Nc2ccccc2)C(=O)c2ccccc21 | 16.4 µM (active)
22 | CN(C)c1cc(Nc2ccc(O)cc2)c([N+](=O)[O-])c2nonc12 | inactive
23 | NC(=O)C1CCN(Cc2nc3cc(C(F)(F)F)ccc3c(=O)[nH]2)CC1 | inactive
24 | COc1ccc(NS(=O)(=O)c2ccc(N3CC(O)=C(c4ccccc4)C3=N)cc2)cc1 | inactive

Row | SMILES | Potency
25 | CCc1ccc(NC(=O)N[C@H](C(=O)O)C(C)CC)cc1 (stereo partly drawn) | inactive
26 | Cc1ccc(NC(=O)CSc2nnc([C@H](C)NC(=O)OC(C)(C)C)o2)c(C)c1 | 26 µM (active)
27 | CC(C)(C)n1nc2c(c1NC(=O)C1CC(=O)N(c3ccc(Cl)cc3)C1)CS(=O)(=O)C2 (stereo not drawn) | inactive
28 | CCOc1ccc(NC2=NCC(=O)N2Cc2cccs2)cc1 | inactive
29 | CSc1nc(SCC(=O)O)c2c3c(sc2n1)COC(C)(C)C3 | inactive
30 | C/C(CCC1CC(C)OC1=O)=N\NC(N)=S (stereo not drawn) | inactive
31 | O=C(CSc1ccccn1)N/N=C/C=C/c1ccccc1 | inactive
32 | COc1ccc(Oc2ncnc3c2oc2ccc(Br)cc23)cc1 | inactive
33 | Cc1nnc(SCC(=O)NC(=O)Nc2ccc3c(c2)OCCO3)n1N | inactive
34 | O=C(OCCc1cc2ccccc2c(=O)o1)c1cccc(Br)c1 | inactive
35 | CC1C(c2ccccc2)N(C)C(c2ccccc2)CC1(O)c1ccccc1 (stereo not drawn) | 13 µM (active)
36 | CCn1c2ccccc2c2c3ncc4cccn4c3ccc21 | 46.3 µM (active)
37 | CCn1nc(C)c(/C=N/NC(=O)Cn2cncn2)c1C | inactive
38 | CCN(CC)CCNC(=O)CCc1c(C)nc2c(c(C)nn2-c2ccc(C)cc2)c1C | inactive
39 | CSc1nc2ccccc2nc1N(C)S(=O)(=O)c1ccc(C)cc1 | 58.2 µM (active)
40 | O=C(CN1CCN(Cc2ccccc2)CC1)Nc1ccc(Cl)cc1 | inactive
41 | COC(=O)N/N=C/c1ccccc1OCCOc1ccc(OC)cc1 | inactive
42 | CC1Cc2ccccc2N1C(=O)CSc1nnnn1-c1ccc2c(c1)OCCO2 (stereo not drawn) | inactive
43 | COc1ccc(C2c3ccc(O)cc3Oc3ncn(CC(C)C)c(=N)c32)cc1 (stereo not drawn) | inactive
44 | COc1ccc2nc(C)cc(Nc3ccc(C(=O)O)cc3)c2c1 | inactive
45 | CCN1CCN(CC(=O)Nc2ccc(C(C)=O)cc2)CC1 | 26 µM (active)
46 | C=CCSc1nc2ccccc2n1C(=O)/C=C/c1cc(OC)c(OC)c(OC)c1 | 26 µM (active)
47 | COc1cc(CCC(=O)OCC(=O)N2CCc3ccccc32)cc(OC)c1OC | inactive
48 | CCOC(=O)N1CCC(NC(=O)C2CCN(S(=O)(=O)c3cccc4cccnc34)CC2)CC1 | inactive

From PubChem BioAssay AID493192 (National Center for Advancing Translational Sciences (NCATS), 2011)
